The source made the active and inactive calls. No rule for the calls is given here.
system: Botulinum neurotoxin type F light chain protease (Clostridium botulinum); assay: Clostridium botulinum type F light chain protease inhibitors, microsphere substrate cleavage, validation (AID 588459); settings: multiplex microsphere protease substrate cleavage assay, flow cytometry; at 10 µM; active compounds read high

Row | Structure (SMILES) | inhibition
1 | COc1ccc2[nH]cc(C3N4CC5(C)CN3CC(C)(C4)C5=O)c2c1 (stereo unspecified) | 3% (inactive)
2 | COc1cc2c(cc1OC)C1(CCCC1)CNC2c1cccc([N+](=O)[O-])c1 (stereo unspecified) | 1% (inactive)
3 | O=C(O)CP(=O)(O)O | 1.3% (inactive)
4 | O=C(O)CCn1c(=S)n(CCC(=O)O)c2ccccc21 | 2.7% (inactive)
5 | CC(=O)OCC(=O)[C@@]1(O)[C@H](C)C[C@H]2[C@@H]3CCC4=CC(=O)C=C[C@]4(C)[C@@]3(F)[C@@H](O)C[C@@]21C | 3% (inactive)
6 | O=C1C(Cc2c[nH]c3ccccc23)NC(=S)N1Cc1ccccc1 (stereo unspecified) | -0.2% (inactive)
7 | COc1ccc(/C=C/C(=O)Nc2ccccc2C(=O)O)cc1OC | 2.5% (inactive)
8 | O=C(Cc1cccc2ccccc12)N1CC[C@@]2(O)CCCC[C@H]2C1 | 2.2% (inactive)
9 | O=C(O)c1ccc(C(=O)C(=O)c2ccccc2)cc1 | 1.6% (inactive)
10 | CCN(CC)CCNC(=O)c1cc(S(C)(=O)=O)ccc1OC | 2.7% (inactive)
11 | Cn1c(=O)c(C(=O)NCCO)c(O)c2ccccc21 | 0.4% (inactive)
12 | O=C1Nc2ccc3sc4ccccc4c3c2C1=O | -1.1% (inactive)
13 | O=C(CCC1CCCN(C(=O)c2ccsc2)C1)NCc1ccc(F)c(F)c1 (stereo unspecified) | 2.2% (inactive)
14 | COc1cccc(CC2CC(=O)N(c3ccc4c(C)cc(=O)oc4c3)C2=O)c1 (stereo unspecified) | 3.1% (inactive)
15 | N/C(=N\OC(=O)CCCOc1ccc(Cl)cc1Cl)c1ccccn1 | 4% (inactive)
16 | CSCCC(NC(=O)OC(C)(C)C)C(=O)Oc1ccc2c(=O)c(-c3ccc4c(c3)OCCO4)coc2c1 (stereo unspecified) | -0.4% (inactive)
